The values that follow come from the supplement of paper PMC7366291.

SMILES strings stand for the structures. Structures can show the parent of a compound that is named as a salt. ± gives the standard deviation or the standard deviation of the averaged measurements.

Common to all, as to conditions: 25 µM; exposure: 24-48 hpf
The subject of assay [1] is Danio rerio Tg(wt1b:EGFP) embryo, pronephros. The assay is described as follows: glomerular separation, fold change vs DMSO control; higher = glomeruli further apart (abnormal). An outline of the steps:
(§1)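 Dechorionated Tg(wt1b:EGFP) zebrafish embryos were incubated at 28.5°C from 24 to 48 hpf with 25 μM compound in HEPES-buffered E3 containing 0.5% DMSO and 0.003% PTU. Distances and angles between 16 manually set points on maximum projections of dorsal pronephros images were measured in Fiji, with values over 2 SD from the feature mean excluded. Each feature is a fold change relative to the mean of same-day DMSO-treated embryos.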

Assay [2] has the same test system. The assay is described as follows: glomerular width (mean of left and right), fold change vs DMSO control; higher = wider glomerulus. An outline of the steps: as §1
Assay [3] has the same test system. Nature of the assay: fraction of imaged embryos annotated as normal kidney; higher = less nephrotoxic; extreme values may be limits of the assay. An outline of the steps:
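Embryos of the Tg(wt1b:EGFP) zebrafish line were dechorionated and held in 12-well plates with 25 μM compound in 0.5% DMSO and 5 mM HEPES-buffered E3 containing 0.003% PTU, from 24 to 48 hpf at 28.5°C. Larvae were then anaesthetised with tricaine, set dorsal side up in agarose-filled 96-well plates, and their pronephroi imaged by widefield fluorescence at 470 nm over 10 z-slices. Each value is the fraction of embryos per treatment placed in the normal-kidney category after manual annotation of maximum projections.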

For assay [4] the test system is unchanged. Nature of the assay: pronephric angle neck segment to proximal convoluted tubule (mean of left and right), fold change vs DMSO control; higher = larger pronephric angle. Summed up: as §1

`CC(C)NCC(O)COc1ccc(COCCOC(C)C)cc1` (stereo not drawn) [Bisoprolol fumarate]: in assay [1], the glomerular separation was 1.2 ± 0.41. This molecule also displayed a glomerular width in assay [2] of 1.07 ± 0.03. Also, the “fraction of imaged embryos annotated as normal kidney” value (from here on “fraction of imaged embryos annotated”) in assay [3] was found to be 0.583. The “pronephric angle neck segment” value in assay [4] was determined as 0.999 ± 0.083.
As for `COc1ccc(NS(=O)(=O)c2ccc(N)cc2)nn1` [Sulfamethoxypyridazine], the glomerular separation in assay [1] is 0.681 ± 0.15. This molecule also registered a glomerular width in assay [2] of 1.03 ± 0.1. For the same molecule, the “fraction of imaged embryos annotated” value in assay [3] was found to be 1. Also, the “pronephric angle neck segment” value in assay [4] worked out at 1.006 ± 0.0011.
Take `Oc1ccc(OCc2ccccc2)cc1` [Monobenzone]: the glomerular separation in assay [1] is 2.85 ± 1.3. The molecule further showed a glomerular width in assay [2] of 0.753 ± 0.068. Besides, in assay [3], the “fraction of imaged embryos annotated” value was 0.25. In assay [4], the “pronephric angle neck segment” value was found to be 1.21 ± 0.018.
Molecule `CC(C)(C)NC[C@@H](O)COc1cccc2c1CCCC2=O` [(+) -Levobunolol hydrochloride] displayed a glomerular separation in assay [1] of 0.984 ± 0.46. Also, the glomerular width in assay [2] was determined as 0.935 ± 0.054. For the same molecule, in assay [3], the “fraction of imaged embryos annotated” value amounted to 0.75. In assay [4], the “pronephric angle neck segment” value amounted to 1.03 ± 0.015.
`Clc1ccc(C(Cn2ccnc2)OCc2csc3c(Cl)cccc23)c(Cl)c1` (stereo not drawn) [Sertaconazole nitrate] registered a glomerular separation in assay [1] of 3.82 ± 1.8. Besides, the glomerular width in assay [2] is 0.727 ± 0.039. Moreover, the “fraction of imaged embryos annotated” value in assay [3] came to 0. In addition, the “pronephric angle neck segment” value in assay [4] came out at 1.56 ± 0.052.
The like results for `CO/N=C(\C(=O)N[C@@H]1C(=O)N2C(C(=O)O)=C(COC(C)=O)CS[C@H]12)c1csc(N)n1` [Cefotaxime sodium salt] were, in that order, 0.857 ± 0.26, 0.957 ± 0.011, 0.909 and 0.982 ± 0.017.
`CC(C)NCC(O)c1ccc(NS(C)(=O)=O)cc1` (stereo not drawn) [Sotalol hydrochloride] returned a glomerular separation in assay [1] of 0.82 ± 0.23. In assay [2], this molecule returned a glomerular width of 1.03 ± 0.062. In addition, the “fraction of imaged embryos annotated” value in assay [3] is 0.8. In assay [4], the “pronephric angle neck segment” value came to 1.01 ± 0.043.
The like results for `CCn1cc(C(=O)O)c(=O)c2cc(F)c(N3CCNCC3)cc21` [Norfloxacin] were, in that order, 0.828 ± 0.22, 1.05 ± 0.037, 1 and 0.9433 ± 0.0086.
For `Cc1c(Cl)cccc1Nc1ncccc1C(=O)O` [Clonixin Lysinate] the same measures were 4.04 ± 1.5, 0.545 ± 0.048, 0 and 1.81 ± 0.068.
For `CN(C)CCCN1c2ccccc2CCc2ccccc21` [Imipramine hydrochloride] the same measures were 0.946 ± 0.39, 1.02 ± 0.14, 0.75 and 0.996 ± 0.041.
`CC[N+](C)(CC)CCOC(=O)C1c2ccccc2Oc2ccccc21` [Methantheline bromide]: the glomerular separation in assay [1] was found to be 0.979 ± 0.45. Also, the glomerular width in assay [2] came to 0.996 ± 0.029. Moreover, the “fraction of imaged embryos annotated” value in assay [3] was determined as 0.917. For the same molecule, the “pronephric angle neck segment” value in assay [4] is 1.045 ± 0.0066.
Take `C=CCN1CCCC1CNC(=O)c1cc2nn[nH]c2cc1OC` (stereo not drawn) [Alizapride hydrochloride]: the glomerular separation in assay [1] amounted to 1.18 ± 0.37. The glomerular width in assay [2] came to 0.924 ± 0.018. The “fraction of imaged embryos annotated” value in assay [3] turned out to be 0.917. Moreover, the “pronephric angle neck segment” value in assay [4] is 1.02 ± 0.049.
`C[C@@H]1C[C@H]2[C@@H]3C[C@H](F)C4=CC(=O)C=C[C@]4(C)[C@@]3(F)[C@@H](O)C[C@]2(C)[C@@]1(O)C(=O)COC(=O)C(C)(C)C` [Flumethasone pivalate] yielded a glomerular separation in assay [1] of 1.2 ± 0.37. In assay [2], this molecule came in with a glomerular width of 1.04 ± 0.015. For the same molecule, the “fraction of imaged embryos annotated” value in assay [3] came out at 0.25. Moreover, the “pronephric angle neck segment” value in assay [4] came out at 0.989 ± 0.0085.
For `C#Cc1cccc(Nc2ncnc3cc(OCCOC)c(OCCOC)cc23)c1` [Erlotinib] the same measures were 0.768 ± 0.23, 1.05 ± 0.03, 0.833 and 0.994 ± 0.031.
For `CNNCc1ccc(C(=O)NC(C)C)cc1` [Procarbazine hydrochloride] the same measures were 1.02 ± 0.24, 0.973 ± 0.017, 1 and 1.084 ± 0.0049.
In turn, `CCN1CCC[C@H]1CNC(=O)c1c(OC)ccc(Br)c1OC` [Remoxipride Hydrochloride] showed a glomerular separation in assay [1] of 0.777 ± 0.38. In addition, the glomerular width in assay [2] stood at 1.02 ± 0.08. The “fraction of imaged embryos annotated” value in assay [3] was 0.917. In assay [4], the “pronephric angle neck segment” value is 0.976 ± 0.032.
The like results for `CC[C@H](C)C(=O)O[C@H]1CCC=C2C=C[C@H](C)[C@H](CC[C@@H]3C[C@@H](O)CC(=O)O3)[C@H]21` [Mevastatin] were, in that order, 4.87 ± 2.8, 0.798 ± 0.046, 0 and 1.73 ± 0.056.
Molecule `CC1(C)S[C@@H]2[C@H](NC(=O)[C@H](NC(=O)N3CCNC3=O)c3ccccc3)C(=O)N2[C@H]1C(=O)O` [Azlocillin sodium salt] yielded a glomerular separation in assay [1] of 0.819 ± 0.3. For the same molecule, in assay [2], the glomerular width was determined as 1.01 ± 0.023. In addition, in assay [3], the “fraction of imaged embryos annotated” value came out at 0.5. Moreover, the “pronephric angle neck segment” value in assay [4] came to 0.928 ± 0.015.
In assay [1], `CC(C)(O)c1ccccc1CC[C@@H](SCC1(CC(=O)O)CC1)c1cccc(/C=C/c2ccc3ccc(Cl)cc3n2)c1` [Montelukast] came in with a glomerular separation of 0.861 ± 0.26. Moreover, the glomerular width in assay [2] was 0.925 ± 0.047. For the same molecule, in assay [3], the “fraction of imaged embryos annotated” value worked out at 0.833. The “pronephric angle neck segment” value in assay [4] was found to be 1.04 ± 0.026.
The like results for `COc1ccc(C(Cl)=C(c2ccc(OC)cc2)c2ccc(OC)cc2)cc1` [Chlorotrianisene] were, in that order, 0.709 ± 0.16, 1.028 ± 0.007, 1 and 0.953 ± 0.013.
In turn, `CCOCCn1c(N2CCCN(C)CC2)nc2ccccc21` [Emedastine] had a glomerular separation in assay [1] of 0.707 ± 0.16. The molecule also returned a glomerular width in assay [2] of 0.979 ± 0.051. Also, the “fraction of imaged embryos annotated” value in assay [3] came to 0.917. The “pronephric angle neck segment” value in assay [4] was 0.9917 ± 0.0031.
With `Nc1c2ccccc2nc2ccccc12` [Aminacrine], the glomerular separation in assay [1] is 0.947 ± 0.57. The glomerular width in assay [2] is 1.01 ± 0.055. In addition, in assay [3], the “fraction of imaged embryos annotated” value is 1. For the same molecule, the “pronephric angle neck segment” value in assay [4] is 0.996 ± 0.028.
Molecule `Cc1ccccc1N1C(=O)c2cc(S(N)(=O)=O)c(Cl)cc2NC1C` (stereo not drawn) [Metolazone] displayed a glomerular separation in assay [1] of 0.86 ± 0.34. The molecule also displayed a glomerular width in assay [2] of 1 ± 0.062. Further, the “fraction of imaged embryos annotated” value in assay [3] is 0.917. In addition, the “pronephric angle neck segment” value in assay [4] is 1.03 ± 0.016.
For `CC(=O)O[C@]1(C(C)=O)CC[C@H]2[C@@H]3C=C(C)C4=CC(=O)CC[C@]4(C)[C@H]3CC[C@@]21C` [Megestrol acetate] the same measures were 1.27 ± 0.82, 0.864 ± 0.029, 0.917 and 0.9907 ± 0.0078.
The like results for `COc1ccc(C(=O)NCc2ccc(OCCN(C)C)cc2)cc1OC` [Itopride] were, in that order, 1.05 ± 0.44, 0.962 ± 0.017, 0.8 and 1.06 ± 0.055.
The like results for `COc1ccc(-c2ccc(=N)n(CCCC(=O)O)n2)cc1` [Gabazine bromide] were, in that order, 0.985 ± 0.27, 0.983 ± 0.024, 0.667 and 1.02 ± 0.026.
In the case of `CN(C)C/C=C(/c1ccc(Br)cc1)c1cccnc1` [Zimelidine dihydrochloride monohydrate], the glomerular separation in assay [1] was 0.758 ± 0.25. The molecule also gave a glomerular width in assay [2] of 0.9778 ± 0.0056. Further, the “fraction of imaged embryos annotated” value in assay [3] is 0.75. For the same molecule, the “pronephric angle neck segment” value in assay [4] stood at 0.971 ± 0.055.
